A selection: hits, their analogues and other compounds. The true share with any hit is near 2.9%.
HEK293 tox: qHTS of GLP-1 Receptor Inverse Agonists: Cytotox Screen | HEK293 cAMP-luciferase reporter cells, luminescence, 24 h | Potency, µM (titrated, usually from 38.3 µM), inactives show top-dose activity change, negative = inhibition, actives largely listed as inhibitors | actives 0.13% (n = 410,000) | AID 624418, 2012;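 note: loss of luciferase light is scored as toxicity; potency is the fitted concentration of half-maximal effect; % is set by controls: 0 for no effect and ±100 for the full control effect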
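Step one: seed cells (200 cells/uL, DMEM with 10% Nu serum, 1% pen-strep). Step two: 12-hour incubation at 37 deg C. Step three: pin 23 nL compound, incubate 24 hr. Step four: add luciferase reagent, read luminescence 12 min later.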
ClpP mod: qHTS Assay for Activators of ClpP; ATP-dependent Clp protease proteolytic subunit (Bacillus subtilis (strain 168)), P80244; purified B. subtilis ClpP, FRET peptide cleavage, 20 min; Potency, µM (titrated, usually from 57.5 µM), for the others: at the highest dose activity change, negative = active; actives 1.9% (n = 340,000); active = well fitted falling curve with a large enough effect; inconclusive = small, poorly fitted or top-dose-only effect; inactive = no such curve, though single readings can be large or run the other way; note: potency is the fitted concentration of half-maximal effect; the source files actives as falling curves though it sought activators and does not explain the sign; nearly all actives have a fitted effect of over 65% in size
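FRET quenching reversal measured ClpP activation: 10 microg/mL B. subtilis ClpP at pH 8 with the FRET-FV decapeptide, read at 430 nm after 320 nm excitation. The 20-min minus 0-min signal was scaled between DMSO/no-enzyme wells and ADEP (5.8 microM final).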
GLP-1R agonist: qHTS of GLP-1 Receptor Agonists; HEK293 GLP-1R CRE-luciferase, luminescence, 4-6 h; cells express a hypersensitive GLP-1R form; Potency, µM (titrated, usually from 45.6 µM), for inactives: at the highest dose activation, most hits filed as activators; Glucagon-like peptide 1 receptor (Homo sapiens), P43220; actives 0.007% (n = 380,000); note: potency is the fitted concentration of half-maximal effect; % of control where 0% means no effect
Target sequence (P43220 whole entry, looked up): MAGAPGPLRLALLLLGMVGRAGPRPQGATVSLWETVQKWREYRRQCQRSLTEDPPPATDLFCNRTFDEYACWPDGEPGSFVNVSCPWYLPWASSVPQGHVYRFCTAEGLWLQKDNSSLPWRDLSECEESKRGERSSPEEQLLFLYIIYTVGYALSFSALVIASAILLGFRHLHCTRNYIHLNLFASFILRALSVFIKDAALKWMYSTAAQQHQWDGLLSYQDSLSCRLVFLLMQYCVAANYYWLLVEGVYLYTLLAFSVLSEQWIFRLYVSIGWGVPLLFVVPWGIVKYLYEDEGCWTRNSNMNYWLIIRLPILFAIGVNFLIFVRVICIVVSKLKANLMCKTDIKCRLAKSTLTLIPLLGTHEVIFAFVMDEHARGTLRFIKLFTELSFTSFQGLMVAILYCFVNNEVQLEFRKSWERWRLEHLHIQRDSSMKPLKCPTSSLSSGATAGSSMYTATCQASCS
p53 reactivation: qHTS assay for re-activators of p53 using a Luc reporter; H1299 p53-A138V BP100-luciferase reporter, luminescence, 24 h; actives 0.063% (n = 320,000); Potency, µM (doses to about 92.2 µM), without a hit: at the top dose activity change, positive = activation, actives largely listed as activators; AID 504706, 2011; note: potency is the fitted concentration of half-maximal effect; % of control where 0% means no effect; nearly all actives have a fitted effect of over 45% in size
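p53-null H1299 cells stably carrying temperature-sensitive p53-A138V and a BP100-luciferase reporter were pinned with compounds (4-point, 1:5 series) and held 24 hrs at 37 deg C. Luminescence was read 10 min after detection reagent.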
LDHA inh: qHTS assay for inhibitors of human lactate dehydrogenase; L-lactate dehydrogenase A chain (Homo sapiens), P00338; AID 1347041, 2019; actives 0.15% (n = 480,000); activity change, % (values are at about 110 or 230 µM); purified LDHA, NADH/diaphorase-resazurin fluorescence; active compounds read low; in the data active = activity change below about -30%; inconclusive = mostly about -25% to -30%;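 note: plate controls were DMSO wells for no effect and wells without enzyme for full effect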
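LDH5 2 nM; NADH 0.06 mM, pyruvate 0.2 mM; 200 mM Tris pH 7.4, EDTA, Tween-20; 5 min RT. Detection: diaphorase 0.133 mg/mL + resazurin 37 µM, fluorescence ex540/em590 at 0 and 20 min; normalized to enzyme-free and DMSO wells.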
GLP-1R inv ag: qHTS of GLP-1 Receptor Inverse Agonists (Inhibition Mode); AID 624417, 2012; actives 1.6% (n = 410,000); HEK293 GLP-1R CRE-luciferase, luminescence, 24 h; GLP-1R form is constitutively active; Glucagon-like peptide 1 receptor (Homo sapiens), P43220; Potency, µM (highest dose often 38.3 µM), for the others: at the top dose activity change, negative = inhibition, usual class: inhibitors; note: potency is the fitted concentration of half-maximal effect; % is set by controls: 0 for no effect and ±100 for the full control effect; nearly all actives have a fitted effect of over 55% in size
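Constitutively active GLP-1R drives a cAMP-responsive luciferase in stably transfected HEK293 cells; test compounds are added after overnight (12 h) attachment and left 24 hr, and signal loss in luminescence marks inhibition.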
Starred values were filed as active, the others as inactive; ? = inconclusive; · = no result shown. Unless noted, calls come from the whole dose curve; as a rule, active = well fitted curve in the direction sought with a large enough effect; inconclusive = small, poorly fitted or top-dose-only effect, or another doubt; inactive = no such curve, though single readings can be large; an effect the other way counts as inactive or inconclusive.

SMILES	HEK293 tox	ClpP mod	GLP-1R agonist	p53 reactivation	LDHA inh	GLP-1R inv ag
COc1cc(CNC(=O)c2ccc3nc(CCc4ccccc4)oc3c2)cc(OC)c1OC	2%	-29%	·	·	-1	11µM*
Cc1c(/C=C(\C#N)c2ccc(Cl)cc2)c2ccccc2n1C	·	·	·	·	4	·
COc1ccc2[nH]c3c(c2c1)CNCC3	5%	-14%	2%	·	-18	-14%
CC(C)COC(=O)Cc1c(O)c2ccccc2[nH]c1=O	-19%	28µM*	-2%	7%	-4	0%
Cc1cc(=O)oc2cc(OCC(=O)Nc3c(C)n(C)n(-c4ccccc4)c3=O)c(Cl)cc12	4%	32µM*	-4%	-1%	-1	6%
Cc1nn(C(C)C(=O)NCc2ccco2)c(C)c1[N+](=O)[O-] (centres undefined)	9%	0%	2%	-3%	-1	5%
CCCCNCCOCCOc1ccc(F)cc1	-1%	3.2µM*	10%	3%	-15	1%
CSc1cccc(NC(=O)CSc2ncccc2C(=O)Oc2cccc([N+](=O)[O-])c2)c1	-15%	-1%	-8%	?	-8	-25%
CC(C(=O)NC1CCCC1)N(C(=O)Cn1nnc(-c2ccc(F)cc2)n1)c1ccccc1F (centres undefined)	-30%	·	7%	-9%	-3	?
COc1cccc(O)c1CN1CCCC(C(=O)c2cccc(C(F)(F)F)c2)C1 (centres undefined)	?	·	20%	0%	8	13µM*
COc1ccc(CN2CCC(n3nccc3NC(=O)C3CC3)CC2)c(OC)c1OC	-11%	-2%	-5%	9%	0	8%
Clc1ccc(Cn2c(-c3cccnc3Cl)nc3ccccc32)cc1	8%	-8%	-6%	-1%	2	-9%
Cc1ccc(-c2ccc(/C=N/c3ncn[nH]3)o2)cc1Cl	?	?	-17%	30%	-6	8.9µM*
CCC(=O)c1ccc(OCc2ccc(C(=O)c3ccccc3)cc2)cc1	18%	·	0%	-4%	-4	10µM*
FC(F)(F)c1nc(N2CCCC2)ncc1-c1nnnn1-c1ccc(Cl)cc1	-26%	-1%	-1%	3%	1	7.1µM*
CCOC(=O)c1ccc(S(=O)(=O)NCC(c2ccc(N(C)C)cc2)c2c[nH]c3ccccc23)cc1 (centres undefined)	9%	25µM*	0%	-2%	2	?
CCC(=O)Nc1sc(C)c(CC)c1C(=O)O	·	·	·	·	6	·
COc1ccc(N(CC(O)Cn2c3ccccc3c3ccccc32)S(=O)(=O)c2ccccc2)cc1 (centres undefined)	10%	?	-9%	-2%	0	11µM*
O=C1C(Nc2cccc(O)c2)=C(N2CCCCC2)C(=O)c2ccccc21	3.5µM*	4%	5%	-5%	34	?
Cc1ccc2c(c1)c1ncnc(N3CCN(c4ccccc4)CC3)c1n2C	-6%	32µM*	0%	7%	-4	-16%
Cc1nnc(NC(=O)CSc2nnnn2Cc2ccccc2)s1	-10%	0%	15%	-9%	1	14%
COCC(=O)Nc1nc2ccccc2s1	-12%	1%	4%	·	-4	9%

Screens as filed in PubChem.
